Data as given in PubChem BioAssay AID431 (Sanford-Burnham Center for Chemical Genomics, 2006).
In all, about 63,000 compounds went through this assay and about 1,100 (1.7%) were called active. The list comes from a sample in which actives are over-represented; it also holds similar structures and randomly drawn compounds. Results with a measured potency or affinity are listed apart. A number with no mark means an inactive call.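 The calls were made as follows: active = compounds whose percent cytotoxicity in the single-dose primary screen, scaled between solvent and toxic-drug controls, exceeds 50; inactive = the rest.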

Test: cytotoxicity in KRAS-transformed pancreatic duct cells, primary screen, cell-based, fluorescence, HTS (AID 431);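 also: 0% = DMSO solvent wells and 100% = doxorubicin-treated wells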
Conditions: HPDE-C7K KRASV12 cells, Alamar Blue viability, 48 h; at 10 µM; active compounds read high

Compound | cytotoxicity
Cc1cccc(N2CCN(C(=O)c3ccncc3)CC2C)c1 (stereo unspecified) | 7.3%
CCN1CCN(c2ncc3c(n2)CC(c2ccc(OC)c(OC)c2)CC3=O)CC1 (stereo unspecified) | 14.6%
N#CC1=C2SCC(O)(c3ccccc3)N2C(=O)CC1c1ccccc1 (stereo unspecified) | 65.7% (active)
COc1ccc(NC(=O)CSc2nnc(-c3ccco3)n2C)cc1 | 0.5%
C=CCOC(=O)c1[nH]c2c(c1C)C(=O)CC(c1cc(OC)c(OC)c(OC)c1)C2 (stereo unspecified) | -9.9%
COC(=O)c1ccc(CSc2nc3scc(-c4cccs4)c3c(=O)[nH]2)o1 | 50.4% (active)
Cc1ccnc(SCCn2c(N3CCC(C)CC3)nc3c2c(=O)[nH]c(=O)n3C)n1 | 5.9%
CCN(CC)c1ccc(C(=O)Nc2cccc(F)c2)cc1 | 57.4% (active)
CCc1nnc(NC(=O)CSc2nnc(-c3ccccc3OC)n2-c2ccccc2)s1 | -6.6%
COc1ccc2nc(-c3ccccc3)[nH]c2c1 | -5.2%
COc1ccc(OCCC(=O)Nc2cc(C)on2)cc1 | 1.4%
O=C(CN1CCN(c2ccccn2)CC1)N1c2ccccc2Sc2ccc(C(F)(F)F)cc21 | 17%
COc1ccc(NCc2ccc(OC)c(OC)c2)cc1 | -7.9%
CCCn1c(=O)c(C(=O)Nc2nnc(CC)s2)c(O)c2ccccc21 | 14.3%
CCn1c2ccccc2c2cc(NC(=O)c3ccco3)ccc21 | 66.2% (active)
COc1cc(OC)cc(C(=O)Nc2ncc3c(n2)CC(C)CC3=O)c1 (stereo unspecified) | 18.9%
CC(C)Cn1c(SCC(=O)NC2CCCc3ccccc32)nc(O)cc1=O (stereo unspecified) | -9.4%
Cc1[nH]n2c(=O)cc(C(C)(C)C)nc2c1-c1ccccc1 | 81.8% (active)
OCCN1CCN(C(=S)c2ccc(Cl)cc2)CC1 | -18.6%
Cc1cc(C(=O)Nc2sc(C)c(C)c2C#N)no1 | -0.7%
CC(=O)c1cccc(NC(=O)CC2SC(N3CCCCC3)=NC2=O)c1 (stereo unspecified) | -7.4%

Compound | cytotoxicity
Cc1nc(N2CCc3ccccc3C2)[nH]c(=O)c1CCC(C)C | 8.4%
COCCOC(=O)c1[nH]c2c(c1C)C(=O)CC(c1cc(OC)ccc1OC)C2 (stereo unspecified) | -6.8%
O=C(Nc1ccc2c(c1)OCO2)c1cc2n(n1)C(C(F)(F)F)CC(c1ccccc1)N2 (stereo unspecified) | 72.7% (active)
O=S(=O)(Nc1ccc(-c2cn3ccsc3n2)cc1)c1ccc2c(c1)OCCO2 | 53.9% (active)
CCN1CCN(C(=O)C2CCN(Cc3nc(-c4cccc(Cl)c4)oc3C)CC2)CC1 | 1.9%
c1cncc(-c2nc(NCc3ccco3)c3ccccc3n2)c1 | 10.1%
Cc1ccc(-c2n[nH]c(=O)c3ccccc23)cc1N | 1.4%
COc1ccc(CCNc2oc(COc3ccccc3F)nc2C#N)cc1 | 23.7%
COc1ccc(OC)c(NC(=O)CSc2nnc(Cn3c(=O)sc4ccccc43)n2C)c1 | 4.6%
COc1cc(S(=O)(=O)N2CCN(c3ccccc3F)CC2)ccc1Cl | 24%
Cc1ccc(C2CC(C(F)F)n3ncc(C(=O)Nc4cnn(Cc5ccccc5C)c4)c3N2)cc1 (stereo unspecified) | 21.9%
c1coc(-c2nn3c(-c4ccco4)nnc3s2)c1 | -16.1%
O=C(CSc1nc(O)cc(=O)n1-c1ccccc1)NCc1ccccc1 | -1%
O=C(CSc1nnc(NCc2ccccc2)s1)c1ccco1 | -6.2%
COc1cccc(OCCn2c(C)c(/C=N/n3cnnc3)c3ccccc32)c1 | 85.9% (active)
Cc1ccc(C(=O)Nc2ncc(Cc3ccc(F)cc3)s2)o1 | 61.5% (active)
CCCn1c(N)c(C(=O)CSc2nnc(-c3ccco3)n2Cc2ccccc2)c(=O)[nH]c1=O | -9.1%
COC(=O)CCC(=O)Oc1ccc(OC(=O)CCC(=O)OC)cc1 | 18.3%
CCOc1ccccc1Nc1ccc(C(=O)O)cc1NC(C)=O | 0.6%
CCCCCOC(=O)c1[nH]c2c(c1C)C(=O)CC(c1ccco1)C2 (stereo unspecified) | 51.4% (active)
N#Cc1c(NC(=O)CSc2nnnn2C2CCCCC2)sc2c1CCCC2 | -26.1%

Compound | cytotoxicity
CC(C)(C)NC(=O)Nc1ccccc1C(N)=O | -1.1%
Cc1ccc(Cl)cc1N(CC(=O)NC1CCCCC1)S(C)(=O)=O | -5.9%
O=C1SC(SCc2ccccc2)=N/C1=C\c1ccco1 | 42.6%
COc1ccc(N2CC(C(=O)NC3CC(C)(C)NC(C)(C)C3)CC2=O)cc1 (stereo unspecified) | -5%
Cc1oc(-c2cccc(Cl)c2)nc1CN1CCC(C(=O)N2CCN(c3ccccn3)CC2)CC1 | 6.5%
O=C(CCCSc1nc2ccccc2s1)NCc1ccco1 | 5.8%
CCN(CC)C(=O)c1csc(Nc2ccc(C)cc2)n1 | -18.4%
Cc1cccc2cc(C#N)c(N3CCN(C)CC3)nc12 | 1.8%
Fc1cccc(F)c1CN1CCN(c2ncccn2)CC1 | -1.5%
CCc1c(C)nc2ncnn2c1NCCc1ccc(OC)c(OC)c1 | -12.5%
COc1ccc(-c2[nH]c(-c3cccc(OC)c3)nc2SCC(=O)NCc2ccco2)cc1 | 50.4% (active)
Cc1cc(-c2ccccc2)nc(=O)[nH]1 | -3%
CC1(C)Cc2ccccc2-c2nc(NCCO)n(-c3ccccc3)c(=O)c21 | -9.1%
CC(C)C(NS(=O)(=O)c1ccc2c(c1)oc(=O)n2C)C(=O)N1CCN(Cc2ccccc2)CC1 (stereo unspecified) | 7.1%
COc1ccc(CCNC2CC(=O)N(CCc3ccc(OC)c(OC)c3)C2=O)cc1OC (stereo unspecified) | 6.1%
CCOc1ccccc1N1CCN(c2nc3ccccc3nc2C(C#N)C(=O)OC)CC1 (stereo unspecified) | 50.6% (active)
Cc1cccc(OCC(=O)Nc2cc(C)ccc2O)c1 | -1.5%
CCOc1nc(-c2ccccc2)ccc1-c1noc(-c2ccc(OC)c(OC)c2)n1 | 20.5%
Cc1ccc2nc3sc(C(=O)N4CCOCC4)c(N)c3cc2c1 | 5.9%
